Data published in PubChem BioAssay (EPA / NIEHS).
Results filed as inconclusive are left out. Calls of active or inactive are those of the source. The calls were made as follows, unless noted: active = hit-call score of the fitted dose curve at least 0.9, where 1 is the maximum; inconclusive = response in the unintended direction; inactive = score below 0.9.

Read-out: Intercellular Adhesion Molecule 1 (ICAM1), ICAM1 (gene 3383)
Test: BSK_3C_ICAM1: BioMAP Diversity Plus: 3C Assay for Intercellular Adhesion Molecule 1 (ICAM1) Biomarker Activity (AID 2283003; active = hit-call score of the fitted dose curve at least 0.9, where 1 is the maximum; inactive = score below 0.9)
Details: primary human endothelial cells (HUVEC); actives raise or lower the signal
In short: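 Primary human umbilical vein endothelial cells in the BioMAP 3C system were exposed to chemicals for 24 h, then ICAM-1 was quantified by ELISA. Activity was fitted bidirectionally against the DMSO negative control baseline.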

| Structure (SMILES) | outcome | AC50 |
| --- | --- | --- |
| CC(C)Cc1ccc(C(C)C(=O)O)cc1 (configuration not stated) | inactive | – |
| CCCCCCCCCC(=O)OCC | – | 35.1 µM (active) |
| CC1(C)[C@H](C=C(Cl)Cl)[C@H]1C(=O)OCc1cccc(Oc2ccccc2)c1 | inactive | – |
| CC(C)(CO)CO | inactive | – |
| CCCCCCCC1CCCC1=O (configuration not stated) | – | 31.3 µM (active) |

Biological target: Retinoic acid receptor alpha (Homo sapiens) (UniProt P10276)
Sequence (P10276 whole entry, looked up): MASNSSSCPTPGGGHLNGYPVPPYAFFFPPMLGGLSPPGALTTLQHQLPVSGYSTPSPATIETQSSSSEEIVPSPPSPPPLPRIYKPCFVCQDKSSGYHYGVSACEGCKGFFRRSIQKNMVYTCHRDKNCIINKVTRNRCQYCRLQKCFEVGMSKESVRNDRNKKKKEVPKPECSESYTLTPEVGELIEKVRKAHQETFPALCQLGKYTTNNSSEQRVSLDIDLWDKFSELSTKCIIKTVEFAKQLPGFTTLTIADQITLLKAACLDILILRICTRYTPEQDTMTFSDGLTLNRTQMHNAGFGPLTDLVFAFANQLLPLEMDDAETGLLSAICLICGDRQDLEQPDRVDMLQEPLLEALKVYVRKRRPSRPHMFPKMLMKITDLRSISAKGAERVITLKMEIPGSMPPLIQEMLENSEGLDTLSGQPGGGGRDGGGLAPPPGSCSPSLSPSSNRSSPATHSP
Test: ATG_RARa_TRANS: Attagene TRANS-FACTORIAL HepG2 Assay for human Retinoic Acid Receptor alpha (RARa) (AID 2283005)
Details: not given
In short: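 HepG2 cells transiently transfected with multiple reporter units expressing chimeric RARα-GAL4 fusion, with GAL4-UAS-driven reporters. After 24 h compound exposure, reporter mRNA induction quantified by RT-PCR and capillary electrophoresis with fluorescent labeling; gain-of-signal fitted relative to DMSO control.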

| Structure (SMILES) | outcome |
| --- | --- |
| CCCCCCCCCCCCCC(=O)OCC | inactive |
| CC(=O)Oc1c(C)c(C)c2c(c1C)CC[C@@](C)(CCC[C@H](C)CCC[C@H](C)CCCC(C)C)O2 | inactive |
| CCC(C)C1CCCCC1=O (configuration not stated) | inactive |

Read-out: not listed separately
Test: BSK_3C_Proliferation: Cell Proliferation Assessment in the BioMAP Diversity Plus: 3C Assay (AID 2283006; active = hit-call score of the fitted dose curve at least 0.9, where 1 is the maximum; inactive = score below 0.9;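 as to AC50: potency may reflect either rise or fall in cell number versus DMSO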)
Details: primary human endothelial cells (HUVEC)
In short: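 Human umbilical vein endothelial cells were grown sub-confluent and exposed to chemical for 48 h, then fixed with 10% TCA and stained with 0.1% sulforhodamine B; absorbance at 560 nm gave relative cell number, fitted bidirectionally against DMSO baseline.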

| Structure (SMILES) | outcome | AC50 |
| --- | --- | --- |
| CC(C)Cc1ccc(C(C)C(=O)O)cc1 (configuration not stated) | inactive | – |
| CCCCCCCCCC(=O)OCC | – | 20 µM (active) |
| CC1(C)[C@H](C=C(Cl)Cl)[C@H]1C(=O)OCc1cccc(Oc2ccccc2)c1 | inactive | – |
| CC(C)(CO)CO | inactive | – |
| CCCCCCCC1CCCC1=O (configuration not stated) | – | 36.8 µM (active) |

Biological target: Peroxisome proliferator-activated receptor gamma (Homo sapiens) (UniProt P37231)
Sequence (P37231 whole entry, looked up): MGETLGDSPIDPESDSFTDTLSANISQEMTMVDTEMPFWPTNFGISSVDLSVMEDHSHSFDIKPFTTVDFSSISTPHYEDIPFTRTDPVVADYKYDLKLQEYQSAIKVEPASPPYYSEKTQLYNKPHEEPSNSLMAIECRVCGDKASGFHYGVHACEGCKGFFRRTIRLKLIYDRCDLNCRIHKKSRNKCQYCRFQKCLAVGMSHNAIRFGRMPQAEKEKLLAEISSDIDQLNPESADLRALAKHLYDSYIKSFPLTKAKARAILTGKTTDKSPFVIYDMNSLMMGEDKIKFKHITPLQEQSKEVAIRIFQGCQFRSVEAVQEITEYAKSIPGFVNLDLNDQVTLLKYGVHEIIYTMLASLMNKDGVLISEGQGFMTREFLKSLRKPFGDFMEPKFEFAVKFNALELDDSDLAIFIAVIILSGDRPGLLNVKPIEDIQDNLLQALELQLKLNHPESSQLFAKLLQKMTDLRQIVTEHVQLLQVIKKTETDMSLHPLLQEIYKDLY
Test: ATG_PPARg_TRANS: Attagene TRANS-FACTORIAL HepG2 Assay for human Peroxisome Proliferator-activated Receptor-gamma (PPARg) (AID 2283007)
Details: not given
In short: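 Gain-of-signal endpoint relative to DMSO, derived from reporter mRNA levels quantified by RT-PCR and capillary electrophoresis. Cells were HepG2 transiently expressing a chimeric NR-Gal4 construct with GAL4-UAS reporters, exposed to chemicals for 24 h.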

| Structure (SMILES) | outcome | AC50 |
| --- | --- | --- |
| CC(=O)OC(C)(C)C | inactive | – |
| CCC=C(C)C=O | inactive | – |
| C=CCCCCCCCCC(=O)OCC | – | 55.9 µM (active) |
| CC(=O)CCc1ccc(O)cc1 | inactive | – |
| CCCCCc1cccc(=O)o1 | – | 10.6 µM (active) |
| CCCCCCCCCCCCN1CCOCC1 | inactive | – |
| CC(=O)Oc1c(C)c(C)c2c(c1C)CC[C@@](C)(CCC[C@H](C)CCC[C@H](C)CCCC(C)C)O2 | inactive | – |
| Cc1cccc(O)c1 | inactive | – |
| CCCCOCC(C)OCC(C)O (configuration not stated) | inactive | – |
| CC(C)=CC(=O)O | inactive | – |
| CCCCC/C=C\C=C\C(=O)OCC | – | 28.5 µM (active) |
| C=CC(O)CCCCC (configuration not stated) | inactive | – |
| CCCCCCCCCC(=O)OCC | – | 84.8 µM (active) |
| CCC(=O)OC(C)(C)C1CC=C(C)CC1 (configuration not stated) | inactive | – |
| Cc1cc(N)n(-c2ccccc2)n1 | inactive | – |
| C=CCOC(=O)/C=C\C(=O)OCC=C | – | 1.96 µM (active) |
| C=CC(C)(CCC=C(C)C)OC(=O)CC (configuration not stated) | inactive | – |
| CCCCOCCOCCOCCO | inactive | – |
| CCC(C)C1CCCCC1=O (configuration not stated) | inactive | – |
| C/C=C(\C)C(=O)OC/C=C(\C)CCC=C(C)C | – | 12.3 µM (active) |
| CCCCCCCC1CCCC1=O (configuration not stated) | inactive | – |

Biological target: Nuclear receptor subfamily 1 group I member 2 (Homo sapiens) (UniProt O75469)
Sequence (O75469 whole entry, looked up): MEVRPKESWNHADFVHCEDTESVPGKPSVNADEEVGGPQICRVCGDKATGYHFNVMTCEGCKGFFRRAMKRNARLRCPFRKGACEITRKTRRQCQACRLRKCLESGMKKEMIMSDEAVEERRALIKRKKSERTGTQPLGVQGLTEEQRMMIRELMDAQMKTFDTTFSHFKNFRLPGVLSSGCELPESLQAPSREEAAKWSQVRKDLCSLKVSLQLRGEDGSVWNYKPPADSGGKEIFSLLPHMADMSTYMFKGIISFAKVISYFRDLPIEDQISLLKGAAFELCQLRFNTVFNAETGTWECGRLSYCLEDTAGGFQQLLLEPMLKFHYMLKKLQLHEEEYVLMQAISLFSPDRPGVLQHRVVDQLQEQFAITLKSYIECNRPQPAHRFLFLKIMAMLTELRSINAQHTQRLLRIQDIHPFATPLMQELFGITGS
Test: ATG_PXR_TRANS: Attagene TRANS-FACTORIAL HepG2 Assay for human Pregnane X Receptor (PXR) (AID 2283008)
Details: not given
In short: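 Read-out is fluorescence of labelled reporter cDNA fragments separated by capillary electrophoresis after RT-PCR and HpaI digestion. Source: HepG2 cells carrying PXR-GAL4/UAS reporter constructs, treated 24 h; activity fitted upward relative to DMSO.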

| Structure (SMILES) | outcome | AC50 |
| --- | --- | --- |
| C=CCCCCCCCCC(=O)OCC | inactive | – |
| CCCCCC1CCC(=O)O1 (configuration not stated) | inactive | – |
| CC(=O)CCc1ccc(O)cc1 | inactive | – |
| CCCCCc1cccc(=O)o1 | inactive | – |
| CCCCCCCCCCCCN1CCOCC1 | inactive | – |
| CC(CO)c1ccccc1 (configuration not stated) | inactive | – |
| CC(C)Cc1ccc(C(C)C(=O)O)cc1 (configuration not stated) | inactive | – |
| CC1=C(C=O)C(C)(C)CCC1 | – | 2.61 µM (active) |
| CCCC1CCOC(C)S1 (configuration not stated) | inactive | – |
| CCCCOCC(C)OCC(C)O (configuration not stated) | inactive | – |
| CC(C)=CC(=O)O | inactive | – |
| CCCCC/C=C\C=C\C(=O)OCC | – | 5.19 µM (active) |
| C=CC(O)CCCCC (configuration not stated) | inactive | – |
| CCCCCCCCCC(=O)OCC | inactive | – |
| CC1(C)[C@H](C=C(Cl)Cl)[C@H]1C(=O)OCc1cccc(Oc2ccccc2)c1 | – | 1.99 µM (active) |
| CC(C)(O)C(=O)c1ccc(OCCO)cc1 | inactive | – |
| O=C(O)c1cccc(Cl)n1 | inactive | – |
| CCC(=O)OC(C)(C)C1CC=C(C)CC1 (configuration not stated) | – | 33.1 µM (active) |
| Cc1cc(N)n(-c2ccccc2)n1 | inactive | – |
| C=CCOC(=O)/C=C\C(=O)OCC=C | inactive | – |
| C=CC(C)(CCC=C(C)C)OC(=O)CC (configuration not stated) | inactive | – |
| CCC(C)C1CCCCC1=O (configuration not stated) | inactive | – |
| Brc1cc(Br)cc(Br)c1 | inactive | – |
